The target of test [1] is Mitogen-activated protein kinase 3 (Homo sapiens) (UniProt P27361). Particulars: at 1 µM.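 Further: values are mean percent inhibition of MAPK3.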
The target of test [2] is SRSF protein kinase 3 (Homo sapiens) (UniProt Q9UPE1). The settings on record: at 0.1 µM.
Test [3] shares this target. The settings on record: at 1 µM.
In test [4] the target is Mitogen-activated protein kinase 14 (Homo sapiens) (UniProt Q16539). The settings on record: at 0.1 µM.
Test [5] has the same target. The settings on record: at 1 µM.
Test [6] has as its target Mitogen-activated protein kinase 11 (Homo sapiens) (UniProt Q15759). The settings on record: at 0.1 µM.
Test [7] shares this target. Particulars: at 1 µM.
Test [8] concerns the target T1, Mitogen-activated protein kinase 13 (Homo sapiens) (UniProt O15264).
T1 sequence (whole entry): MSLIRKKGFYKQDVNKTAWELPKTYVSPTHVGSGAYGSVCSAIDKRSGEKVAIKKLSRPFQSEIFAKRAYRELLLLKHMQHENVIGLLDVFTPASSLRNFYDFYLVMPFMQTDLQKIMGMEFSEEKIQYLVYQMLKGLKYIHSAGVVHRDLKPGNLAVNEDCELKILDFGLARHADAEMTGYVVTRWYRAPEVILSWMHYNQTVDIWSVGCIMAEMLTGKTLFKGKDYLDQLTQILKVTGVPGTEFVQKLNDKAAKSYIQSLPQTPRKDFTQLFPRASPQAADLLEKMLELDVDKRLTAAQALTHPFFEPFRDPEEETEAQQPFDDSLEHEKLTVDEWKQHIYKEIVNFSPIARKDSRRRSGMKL
Particulars: at 0.1 µM.

The target in test [9] is T1, Mitogen-activated protein kinase 13 (Homo sapiens). The settings on record: at 1 µM.
Test [10] deals with T2, Mitogen-activated protein kinase 12 (Homo sapiens) (UniProt P53778).
T2 sequence (whole entry): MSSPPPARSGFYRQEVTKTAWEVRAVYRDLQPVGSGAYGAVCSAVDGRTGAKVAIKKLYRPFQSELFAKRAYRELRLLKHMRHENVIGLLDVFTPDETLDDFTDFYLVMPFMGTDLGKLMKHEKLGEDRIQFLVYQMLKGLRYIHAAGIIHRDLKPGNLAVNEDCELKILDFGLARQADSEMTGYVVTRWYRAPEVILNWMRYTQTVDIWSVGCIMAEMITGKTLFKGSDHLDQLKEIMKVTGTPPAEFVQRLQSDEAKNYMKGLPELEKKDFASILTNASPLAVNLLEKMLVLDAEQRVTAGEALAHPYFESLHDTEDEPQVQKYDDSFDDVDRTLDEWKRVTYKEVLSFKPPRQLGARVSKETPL
Particulars: at 0.1 µM.

Test [11] has as its target T2, Mitogen-activated protein kinase 12 (Homo sapiens). Particulars: at 1 µM.
Test [12] deals with SRSF protein kinase 1 (Homo sapiens) (UniProt Q96SB4). The settings on record: at 0.1 µM.
Test [13] shares this target. The settings on record: at 1 µM.
The target of test [14] is Phosphatidylinositol 4,5-bisphosphate 3-kinase catalytic subunit alpha isoform (Homo sapiens) (UniProt P42336). Particulars: at 0.1 µM.
For test [15] the target is unchanged. The settings on record: at 1 µM.
Test [16] has as its target T3, Phosphatidylinositol 4,5-bisphosphate 3-kinase catalytic subunit delta isoform (Homo sapiens) (UniProt O00329).
T3 sequence (whole entry): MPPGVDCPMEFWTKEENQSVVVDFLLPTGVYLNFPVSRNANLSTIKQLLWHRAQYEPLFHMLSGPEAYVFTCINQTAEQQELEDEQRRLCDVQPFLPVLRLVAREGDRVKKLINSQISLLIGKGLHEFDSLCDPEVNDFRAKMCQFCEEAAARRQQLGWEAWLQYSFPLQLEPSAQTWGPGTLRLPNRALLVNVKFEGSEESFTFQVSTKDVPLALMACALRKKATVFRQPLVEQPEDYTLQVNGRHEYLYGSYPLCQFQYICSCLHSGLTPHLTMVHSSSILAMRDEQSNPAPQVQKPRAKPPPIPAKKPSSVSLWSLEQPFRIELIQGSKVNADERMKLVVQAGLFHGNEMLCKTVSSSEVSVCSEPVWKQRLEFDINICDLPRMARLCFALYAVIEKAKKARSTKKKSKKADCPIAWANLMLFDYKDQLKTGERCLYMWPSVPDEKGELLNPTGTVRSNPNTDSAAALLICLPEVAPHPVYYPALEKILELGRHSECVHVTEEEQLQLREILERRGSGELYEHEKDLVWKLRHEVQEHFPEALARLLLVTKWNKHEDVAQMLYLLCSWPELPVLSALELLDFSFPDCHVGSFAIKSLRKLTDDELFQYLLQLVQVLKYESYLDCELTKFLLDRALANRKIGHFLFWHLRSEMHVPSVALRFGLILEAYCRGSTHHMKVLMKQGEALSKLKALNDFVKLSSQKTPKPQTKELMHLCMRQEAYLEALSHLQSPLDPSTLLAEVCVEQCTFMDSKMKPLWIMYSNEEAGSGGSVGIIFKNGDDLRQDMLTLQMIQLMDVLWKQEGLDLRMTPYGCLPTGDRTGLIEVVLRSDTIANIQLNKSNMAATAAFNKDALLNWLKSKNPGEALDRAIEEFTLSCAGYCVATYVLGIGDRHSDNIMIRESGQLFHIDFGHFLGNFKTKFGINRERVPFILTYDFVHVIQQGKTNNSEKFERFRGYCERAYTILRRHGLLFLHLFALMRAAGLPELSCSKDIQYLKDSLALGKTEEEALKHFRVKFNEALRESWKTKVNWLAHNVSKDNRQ
Particulars: at 0.1 µM.

Test [17] addresses T3, Phosphatidylinositol 4,5-bisphosphate 3-kinase catalytic subunit delta isoform (Homo sapiens). Particulars: at 1 µM.
Test [18] has as its target Phosphatidylinositol 4-kinase beta (Homo sapiens) (UniProt Q9UBF8). The settings on record: at 0.1 µM.
Test [19] shares this target. Particulars: at 1 µM.
The target in test [20] is Sphingosine kinase 1 (Homo sapiens) (UniProt Q9NYA1). Particulars: at 0.1 µM.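 Further: mean percent inhibition of SPHK1 activity, measured within the GSK PKIS screening panel.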

Usually inhibition stands for the drop in the measured response relative to a control, in per cent.

Mitogen-activated protein kinase 11 (Homo sapiens), sequence (Q15759 whole entry): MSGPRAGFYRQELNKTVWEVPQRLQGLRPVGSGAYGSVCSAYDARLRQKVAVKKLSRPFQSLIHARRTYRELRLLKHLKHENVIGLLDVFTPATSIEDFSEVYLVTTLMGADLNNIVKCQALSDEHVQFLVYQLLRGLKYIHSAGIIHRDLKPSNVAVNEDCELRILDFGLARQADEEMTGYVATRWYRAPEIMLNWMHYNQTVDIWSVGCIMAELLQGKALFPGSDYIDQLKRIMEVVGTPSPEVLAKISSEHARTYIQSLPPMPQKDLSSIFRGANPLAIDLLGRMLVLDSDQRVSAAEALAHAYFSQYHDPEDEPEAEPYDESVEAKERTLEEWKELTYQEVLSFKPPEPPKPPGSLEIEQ
SRSF protein kinase 1 (Homo sapiens), sequence (Q96SB4 whole entry): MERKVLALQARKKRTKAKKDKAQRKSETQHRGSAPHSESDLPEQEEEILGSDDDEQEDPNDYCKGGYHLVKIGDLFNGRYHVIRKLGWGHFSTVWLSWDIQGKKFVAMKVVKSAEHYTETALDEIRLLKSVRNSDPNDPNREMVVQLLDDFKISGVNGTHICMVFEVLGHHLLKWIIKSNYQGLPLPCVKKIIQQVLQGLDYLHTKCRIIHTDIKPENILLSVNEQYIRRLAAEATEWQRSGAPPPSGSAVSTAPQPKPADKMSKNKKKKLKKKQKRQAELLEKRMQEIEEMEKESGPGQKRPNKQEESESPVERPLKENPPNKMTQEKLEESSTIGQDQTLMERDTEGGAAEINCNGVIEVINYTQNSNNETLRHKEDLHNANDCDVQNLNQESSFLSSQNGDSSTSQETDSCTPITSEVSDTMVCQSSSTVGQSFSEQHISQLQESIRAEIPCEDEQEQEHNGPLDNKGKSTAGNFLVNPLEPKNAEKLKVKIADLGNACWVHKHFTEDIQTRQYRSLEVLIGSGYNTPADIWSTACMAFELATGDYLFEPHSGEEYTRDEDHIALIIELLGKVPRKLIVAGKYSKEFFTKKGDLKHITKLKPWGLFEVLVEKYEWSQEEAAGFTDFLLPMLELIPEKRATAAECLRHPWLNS
Phosphatidylinositol 4-kinase beta (Homo sapiens), sequence (Q9UBF8 2-816 limits assumed): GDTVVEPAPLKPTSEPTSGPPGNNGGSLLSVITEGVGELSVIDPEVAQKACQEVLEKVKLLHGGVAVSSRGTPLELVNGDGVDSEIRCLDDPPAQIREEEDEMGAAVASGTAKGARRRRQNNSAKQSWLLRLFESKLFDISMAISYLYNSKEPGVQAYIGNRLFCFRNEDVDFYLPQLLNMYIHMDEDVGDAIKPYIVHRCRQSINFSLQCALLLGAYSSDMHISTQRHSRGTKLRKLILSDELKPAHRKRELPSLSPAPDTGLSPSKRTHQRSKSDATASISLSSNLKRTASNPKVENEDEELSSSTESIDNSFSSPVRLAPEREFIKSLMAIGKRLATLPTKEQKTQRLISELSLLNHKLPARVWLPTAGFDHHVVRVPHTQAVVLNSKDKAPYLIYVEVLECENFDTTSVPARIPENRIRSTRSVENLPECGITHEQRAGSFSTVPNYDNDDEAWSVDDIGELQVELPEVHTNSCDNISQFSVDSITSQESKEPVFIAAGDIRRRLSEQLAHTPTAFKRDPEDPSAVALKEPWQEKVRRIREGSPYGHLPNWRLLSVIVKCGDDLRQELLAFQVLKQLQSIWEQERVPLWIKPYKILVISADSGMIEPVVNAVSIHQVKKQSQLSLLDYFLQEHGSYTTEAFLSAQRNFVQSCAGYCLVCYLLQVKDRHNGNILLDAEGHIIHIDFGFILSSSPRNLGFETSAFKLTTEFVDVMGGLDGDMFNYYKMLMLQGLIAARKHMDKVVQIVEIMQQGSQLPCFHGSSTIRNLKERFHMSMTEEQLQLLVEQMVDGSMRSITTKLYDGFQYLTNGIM
Sphingosine kinase 1 (Homo sapiens), sequence (Q9NYA1 whole entry): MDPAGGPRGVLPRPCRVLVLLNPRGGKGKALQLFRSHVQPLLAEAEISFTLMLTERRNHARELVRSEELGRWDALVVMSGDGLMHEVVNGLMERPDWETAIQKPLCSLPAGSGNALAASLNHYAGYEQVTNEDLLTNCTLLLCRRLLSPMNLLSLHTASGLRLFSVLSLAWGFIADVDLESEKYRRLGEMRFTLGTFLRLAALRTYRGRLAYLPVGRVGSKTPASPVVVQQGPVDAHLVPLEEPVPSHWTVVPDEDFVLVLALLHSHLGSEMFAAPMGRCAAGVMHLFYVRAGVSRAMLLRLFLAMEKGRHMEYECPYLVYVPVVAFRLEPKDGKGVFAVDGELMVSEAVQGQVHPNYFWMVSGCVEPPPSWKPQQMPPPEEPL
Mitogen-activated protein kinase 3 (Homo sapiens), sequence (P27361 whole entry): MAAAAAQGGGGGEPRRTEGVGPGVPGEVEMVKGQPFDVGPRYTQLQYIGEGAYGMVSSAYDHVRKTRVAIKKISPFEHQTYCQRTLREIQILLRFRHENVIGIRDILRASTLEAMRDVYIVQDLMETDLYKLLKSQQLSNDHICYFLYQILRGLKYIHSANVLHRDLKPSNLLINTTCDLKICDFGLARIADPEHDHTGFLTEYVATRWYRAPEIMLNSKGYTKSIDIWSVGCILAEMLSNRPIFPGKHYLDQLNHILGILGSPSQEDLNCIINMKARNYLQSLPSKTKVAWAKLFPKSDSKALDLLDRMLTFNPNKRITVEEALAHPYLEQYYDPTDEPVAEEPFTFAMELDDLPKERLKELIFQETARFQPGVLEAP
SRSF protein kinase 3 (Homo sapiens), sequence (Q9UPE1 whole entry): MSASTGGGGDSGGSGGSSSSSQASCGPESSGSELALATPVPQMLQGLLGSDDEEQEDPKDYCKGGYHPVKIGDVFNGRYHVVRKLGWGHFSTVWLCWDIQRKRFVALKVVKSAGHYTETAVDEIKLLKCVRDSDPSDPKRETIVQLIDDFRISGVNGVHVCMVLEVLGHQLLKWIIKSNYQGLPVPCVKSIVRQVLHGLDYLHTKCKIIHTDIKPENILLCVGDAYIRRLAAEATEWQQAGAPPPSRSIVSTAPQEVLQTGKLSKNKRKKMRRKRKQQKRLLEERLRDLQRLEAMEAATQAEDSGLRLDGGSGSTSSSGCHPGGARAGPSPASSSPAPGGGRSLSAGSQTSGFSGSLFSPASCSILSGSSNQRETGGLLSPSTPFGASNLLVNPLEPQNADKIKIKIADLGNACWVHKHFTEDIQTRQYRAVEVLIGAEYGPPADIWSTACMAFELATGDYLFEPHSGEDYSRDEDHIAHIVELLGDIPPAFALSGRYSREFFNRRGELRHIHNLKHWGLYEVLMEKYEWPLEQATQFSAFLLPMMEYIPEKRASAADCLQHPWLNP
Phosphatidylinositol 4,5-bisphosphate 3-kinase catalytic subunit alpha isoform (Homo sapiens), sequence (P42336 whole entry, canonical isoform): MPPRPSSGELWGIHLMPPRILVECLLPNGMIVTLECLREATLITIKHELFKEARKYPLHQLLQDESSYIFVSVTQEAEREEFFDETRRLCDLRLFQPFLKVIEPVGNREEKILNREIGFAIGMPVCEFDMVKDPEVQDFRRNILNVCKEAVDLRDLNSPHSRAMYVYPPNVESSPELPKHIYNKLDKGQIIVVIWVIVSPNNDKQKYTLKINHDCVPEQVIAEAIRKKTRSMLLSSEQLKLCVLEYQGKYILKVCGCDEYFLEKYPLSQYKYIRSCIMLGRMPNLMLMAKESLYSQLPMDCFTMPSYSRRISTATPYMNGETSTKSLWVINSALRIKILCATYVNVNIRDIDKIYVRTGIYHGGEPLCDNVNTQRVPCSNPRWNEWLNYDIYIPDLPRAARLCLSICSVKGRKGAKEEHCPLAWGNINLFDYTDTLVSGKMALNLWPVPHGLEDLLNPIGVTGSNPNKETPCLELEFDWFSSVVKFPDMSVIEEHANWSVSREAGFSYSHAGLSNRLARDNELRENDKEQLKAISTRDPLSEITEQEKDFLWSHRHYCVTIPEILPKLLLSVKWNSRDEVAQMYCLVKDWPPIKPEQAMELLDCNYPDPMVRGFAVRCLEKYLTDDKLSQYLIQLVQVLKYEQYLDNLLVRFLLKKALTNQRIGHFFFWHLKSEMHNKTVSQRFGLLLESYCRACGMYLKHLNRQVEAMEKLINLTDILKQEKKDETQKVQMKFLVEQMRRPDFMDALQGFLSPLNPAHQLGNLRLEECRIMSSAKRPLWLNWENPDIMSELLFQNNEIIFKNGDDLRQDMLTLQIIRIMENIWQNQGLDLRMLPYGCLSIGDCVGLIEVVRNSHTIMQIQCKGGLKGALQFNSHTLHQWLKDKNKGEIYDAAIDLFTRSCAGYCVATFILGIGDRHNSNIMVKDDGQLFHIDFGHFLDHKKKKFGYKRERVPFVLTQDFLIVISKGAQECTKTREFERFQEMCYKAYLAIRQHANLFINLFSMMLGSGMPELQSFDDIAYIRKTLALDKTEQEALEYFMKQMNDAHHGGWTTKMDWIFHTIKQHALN
Mitogen-activated protein kinase 14 (Homo sapiens), sequence (Q16539 whole entry): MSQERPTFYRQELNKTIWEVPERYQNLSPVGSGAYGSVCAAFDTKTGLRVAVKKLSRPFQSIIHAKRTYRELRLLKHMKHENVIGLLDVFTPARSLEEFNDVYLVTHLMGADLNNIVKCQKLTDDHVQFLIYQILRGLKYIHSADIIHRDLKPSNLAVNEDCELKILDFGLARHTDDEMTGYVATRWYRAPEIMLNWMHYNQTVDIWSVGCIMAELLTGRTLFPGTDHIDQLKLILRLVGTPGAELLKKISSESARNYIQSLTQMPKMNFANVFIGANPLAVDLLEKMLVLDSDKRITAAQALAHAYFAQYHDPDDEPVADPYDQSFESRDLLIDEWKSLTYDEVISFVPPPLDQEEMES

For `COc1cccc(-n2nc(C)c3c(N/N=C(\C)c4ccncc4)ncnc32)c1`, the inhibition is -1.26% in [1]; -0.29% in test [2]; -1.75% in test [3]; 1.46% in test [4]; 0.91% in [5]; 1.51% in test [6]. For the same compound, the inhibition in [7] is 0.17%; in test [8] it was -0.04%; in [9], -0.68%; in test [10] it was -0.13%; in test [11] it was 0.35%; in test [12] it was -2.19%. For the same compound, the inhibition in test [13] was -2.27%; in test [14] it was -0.84%; in test [15], -0.14%; in [16], -1.39%; in test [17] it was 6.02%; in test [18] it was -2.42%. Also, the inhibition in test [19] is -3.63%; in test [20], 1.12%.

`CCOc1nccc2c1nc(-c1nonc1N)n2CC`: the inhibition in [1] was 3.56%; in test [2] it was 0.36%; in test [3], 4.21%; in test [4] it was -6.67%; in [5], 6.06%; in test [6], 3.87%. The inhibition in test [7] was found to be 7.56%; in test [8], 2.58%; in test [9], 2.91%; in [10], 0.94%; in test [11] it was 3.14%; in [12], 0.65%. Also, the inhibition in [13] came out at 6.12%; in test [14] it was 2.9%; in test [15] it was 1.35%; in test [16], 0.56%; in [17], 0.99%; in test [18], 7.22%. For the same compound, the inhibition in [19] is 0.43%; in test [20], 0.81%.

Turning to `[O-][S+]1CCN(Cc2ccc(-c3ccc4ncnc(Nc5ccc(OCc6ccccc6)c(Cl)c5)c4c3)o2)CC1`, the inhibition was 2.24% in [1]; -1.59% in test [2]; 0.03% in test [3]; 16.9% in test [4]; 20.8% in [5]; 1.98% in test [6]. Moreover, the inhibition was 5.76% in [7]; 1.28% in test [8]; 0.19% in test [9]; 0.47% in [10]; 1.59% in [11]; -1.34% in test [12]. Also, the inhibition in test [13] was -2.79%; in test [14], 1.57%; in [15], 0.92%; in [16], 0.92%; in [17], 2.1%; in test [18] it was -2.13%. Also, the inhibition in test [19] is -0.85%; in test [20], 1.88%.

For `CCn1c(-c2nonc2N)nc2c(C#CC(C)(C)O)nc(OCCNC)cc21`, the inhibition is 4.08% in [1]; 0.05% in test [2]; -0.46% in test [3]; 6.16% in [4]; 7.38% in [5]; 2.05% in test [6]. The inhibition in test [7] was 2.15%; in [8] it was 4.59%; in [9] it was 5.13%; in test [10] it was 3.83%; in test [11], 6.39%; in test [12] it was -3.96%. In addition, the inhibition in [13] is -2.97%; in [14] it was 5.21%; in [15], 4.34%; in test [16], 1.6%; in test [17] it was 1.55%; in test [18], -2.53%. The inhibition in test [19] was 3.94%; in test [20], -1.43%.

Regarding `CS(=O)(=O)CCNCc1nc(-c2ccc3ncnc(Nc4ccc(OCc5cccc(C(F)(F)F)c5)cc4)c3c2)cs1`, the inhibition in [1] is 1.69%; in test [2], 0.88%; in [3] it was -1.85%; in test [4], 4.2%; in test [5], 3.19%; in test [6], 2.78%. For the same compound, the inhibition in test [7] is 1.51%; in [8], 1.27%; in test [9], 2.16%; in test [10], 0.83%; in test [11], 2.12%; in test [12] it was -2.46%. Besides, the inhibition in test [13] is -3.03%; in test [14], 1.85%; in test [15], -0.47%; in test [16], 0.76%; in test [17], 3.63%; in [18] it was -0.59%. In addition, the inhibition in [19] is 0.33%; in [20], -1.19%.

Take `ON=C1CCc2cc(-c3nc(C4CCNCC4)[nH]c3-c3ccncc3)ccc21`: the inhibition in test [1] was 0.97%; in test [2], -1.32%; in test [3], -2.19%; in [4], 25.4%; in test [5] it was 73.7%; in test [6], 7.03%. The inhibition in test [7] is 33.1%; in test [8], -0.29%; in [9] it was 0.95%; in [10] it was 1.31%; in test [11] it was 1%; in test [12], -1.62%. Moreover, the inhibition in test [13] is -5.28%; in test [14], -1.04%; in test [15] it was 0%; in [16] it was 0.31%; in [17] it was 3.08%; in [18], 2.07%. In addition, the inhibition in test [19] was -0.63%; in test [20], -1.16%.
